# Screens (PubChem BioAssay)
# DT40 TDP1 no CPT – qHTS for Inhibitors of human tyrosyl-DNA phosphodiesterase 1 (TDP1): qHTS in cells in absence of CPT. DT40 Tdp1-/- hTDP1 cells, no CPT, ATP luminescence, 48 h. Potency, µM (series often up to 46.2 µM), most hits filed as inhibitors. hit rate 15% among 420,000. AID 686978, 2013; also: nearly all actives have a fitted effect of over 55% in size
#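 Chicken DT40 Tdp1-/- cells stably complemented with human TDP1 were seeded at 400 cells/well with DMSO in place of 20 nM camptothecin. After compound pinning, cells grew at least 48 hr at 37 °C; viability read by CellTiter-Glo luminescence.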
# TDP1 cell CPT – qHTS for Inhibitors of human tyrosyl-DNA phosphodiesterase 1 (TDP1): qHTS in cells in presence of CPT; chicken DT40 Tdp1-/-;hTDP1 cells + 20 nM CPT, ATP luminescence, 48 h; Potency, µM (doses to about 46.2 µM), usual class: inhibitors; hit rate 12% among 420,000; AID 686979, 2013; also: nearly all actives have a fitted effect of over 55% in size
#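 Cell growth measured by CellTiter-Glo luminescence after a minimum 48 h, 37 C compound exposure with 20 nM CPT in Tdp1-knockout DT40 cells stably expressing hTDP1, seeded 400/well; qHTS titration format.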
# LDHA block – qHTS assay for inhibitors of human lactate dehydrogenase. purified LDHA, NADH/diaphorase-resazurin fluorescence; stronger effect = lower value. hit rate 0.15% among 480,000. activity change, % (values are at about 110 or 230 µM). AID 1347041, 2019. L-lactate dehydrogenase A chain (Homo sapiens), P00338; in the data active = activity change below about -30%; inconclusive = mostly about -25% to -30%
#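 Remaining NADH was detected by diaphorase (0.133 mg/mL) converting 37 µM resazurin to fluorescent resorufin, read at 0 and 20 minutes. The preceding 5-minute room-temperature reaction used 2 nM LDHA, 0.2 mM sodium pyruvate and 0.06 mM NADH at pH 7.4.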
# Gal4-VP16 FLuc – VP16 counterscreen qHTS for inhibitors of ROR gamma transcriptional activity; Drosophila S2 Gal4-VP16 UAS-luciferase, luminescence, 20 h; Potency, µM (highest dose often 53.6 µM), hits mostly inhibitors; hit rate 3.5% among 310,000; AID 2546, 2010;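 also: Gal4-VP16 expression switched on by copper sulfate through the metallothionein promoter; nearly all actives have a fitted effect of over 50% in size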
# RORg inh – qHTS for inhibitors of ROR gamma transcriptional activity; Drosophila S2 Gal4-RORgamma UAS-luciferase reporter, 20 h; Potency, µM (titrated, usually from 53.6 µM), usual class: inhibitors; hit rate 5.4% among 310,000; also: nearly all actives have a fitted effect of over 60% in size
# Target sequence (P51450 whole entry, looked up, the tested form may be a part): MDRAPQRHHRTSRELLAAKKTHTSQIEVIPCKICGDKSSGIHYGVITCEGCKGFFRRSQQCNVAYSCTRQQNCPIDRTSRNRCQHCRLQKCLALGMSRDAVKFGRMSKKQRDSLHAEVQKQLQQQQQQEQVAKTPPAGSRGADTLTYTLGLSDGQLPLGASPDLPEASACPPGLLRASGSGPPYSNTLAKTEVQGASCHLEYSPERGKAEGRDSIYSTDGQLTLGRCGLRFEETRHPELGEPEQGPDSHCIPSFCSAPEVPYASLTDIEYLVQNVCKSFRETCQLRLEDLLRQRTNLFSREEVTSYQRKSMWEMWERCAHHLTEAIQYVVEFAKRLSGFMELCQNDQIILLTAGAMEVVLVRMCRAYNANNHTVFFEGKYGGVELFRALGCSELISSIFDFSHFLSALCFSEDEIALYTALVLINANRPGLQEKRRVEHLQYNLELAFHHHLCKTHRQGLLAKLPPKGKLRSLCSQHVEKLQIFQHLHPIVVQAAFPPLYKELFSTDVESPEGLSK
#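 A Gal4/UAS one-hybrid system in insect cells: metallothionein-promoter Gal4–ROR gamma fusion plus Photinus luciferase reporter. Copper sulfate 700 uM final, 20 hr ambient incubation, luminescent detection after 10 min with reagent.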
# IL-1B inflam inh – qHTS for Inhibitors of Inflammasome Signaling: IL-1-beta AlphaLISA Primary Screen; THP-1 LPS/ATP IL-1B secretion, AlphaLISA, 16 h; stronger effect = lower value; activity change, % at 57.5 µM; hit rate 4.7% among 360,000; AID 743279, 2014; in the data active = activity change below about -50%; inconclusive = mostly about -30% to -49%
#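 THP-1 cells pretreated 1 hr with compounds (up to 57.5 uM final), then stimulated with LPS (250 ng/mL final) plus ATP (1.25 mM final); secreted IL-1B measured by AlphaLISA after 16 hr, decreased signal indicating inhibition.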
# Numbers stand for hits; 0 = inactive; ? = inconclusive; - = no result shown; [ ] = another dose, or the depositor's remark. Compounds with a hit are over-represented: about 18% of the library has one in this group of screens. Unless noted, calls follow the shape of the dose curve; as a rule, active = well fitted curve in the direction sought with a large enough effect; inconclusive = small, poorly fitted or top-dose-only effect, or another doubt; inactive = no such curve, though single readings can be large; an effect the other way counts as inactive or inconclusive.
SMILES,DT40 TDP1 no CPT,TDP1 cell CPT,LDHA block,Gal4-VP16 FLuc,RORg inh,IL-1B inflam inh
COc1cc(Cl)c(C)cc1NC(=O)c1cccc(OC)c1OC,?,?,0,0,0,0
N#Cc1c(NC(=O)c2ccnn2C(F)F)sc2c1CCCC2,-,-,0,-,-,-
COc1ccc(CCNCC(O)COc2ccc(Cl)cc2)cc1OC (stereo unspecified),0,?,0,0,0,?
COC(=O)c1c(NC(=O)CSc2ncnc3ccccc23)sc(C)c1C,23.1µM,18.4µM,0,-,-,0
CCNC(=O)C1(C)CCCCN1Cc1ccc(C#N)cc1 (stereo unspecified),?,?,0,-,-,0
Cc1ccc(-c2cc(NC(=O)C(C)C)c(=O)n(CC(=O)Nc3cccc(C(F)(F)F)c3)n2)cc1,-,-,0,-,-,-
COC1CCN(Cc2ccc(C)cc2)CC1,-,-,0,-,-,-
N#C/C(=C/c1ccccc1OCc1ccccc1C#N)c1ccc(Cl)cc1,-,-,0,-,-,-
COc1ccc(CNCCC(c2ccc(F)cc2)c2ccc(OC)cc2)cc1 (stereo unspecified),10µM,12µM,0,0,0,-
CCC(C)NC(=O)CCNC(=O)Cc1c(C)nc2nc(N)nn2c1C (stereo unspecified),-,-,0,-,-,-
CCCC(C)NC(=O)N1CCN(C(=O)Cc2c[nH]c3ccccc23)CC1 (stereo unspecified),-,-,0,-,-,-
CCNc1c(NC(=O)NCc2ccc(F)cc2)c(=O)oc2ccccc12,-,-,0,-,-,-
Cc1ccc2nc(/C(C#N)=C/c3ccc(-c4ccc(C)c(Cl)c4)o3)[nH]c2c1,-,-,0,-,-,-
O=C(Nc1ccc(N2CCN(C(=O)c3ccco3)CC2)cc1)c1cccs1,0,?,0,0,?,-52
CCn1c(-n2nc(C)cc2C)nc2c1c(=O)n(Cc1ccccc1Cl)c(=O)n2C,-,-,0,-,-,-
CC(=O)N(Cc1cccnc1)c1cccc(-c2nc3ccccc3s2)c1,?,?,0,?,0,-62
CCc1ccccc1NC(=S)N(CCN1CCOCC1)Cc1ccccc1F,?,?,0,0,15.8µM,0
N#CC(C#N)=Cc1ccc(NC(=O)c2ccc(Br)cc2)cc1,16µM,21µM,0,0,0,?
CC(C)CCCCCCCCCCCCC(=O)NCC(=O)NC1C(O)C(O)C(Nc2ncnc3nc[nH]c23)OC1C(O)CO (stereo unspecified),0.18µM,0.15µM,0,-,-,-100
CC1CCC[C@@]2(CCc3cc4c5c(c(=O)oc4cc3O2)CCC5)C1 (stereo partly specified),-,-,0,-,-,-
O=C(/C=C/c1ccco1)Nc1ccc2nc3n(c(=O)c2c1)CCCC3,0,?,0,0,0,-51
O=C(NC(=S)Nc1ccc(CN2CCOCC2)cc1)c1cccc([N+](=O)[O-])c1,0,0,0,?,?,0
CCNc1nc(N2CCOCC2)nc(N(c2ccccc2)c2ccccc2)n1,0,0,0,0,0,0
Cc1ccc(S(=O)(=O)N(CC(=O)O)Cc2ccc(Cl)c(Cl)c2)cc1,-,-,0,-,-,-
COc1cccc(C(=O)Nc2cccc3c2ccc2cccn23)c1,23µM,16µM,0,0,0,0
SMILES,DT40 TDP1 no CPT,TDP1 cell CPT,LDHA block,Gal4-VP16 FLuc,RORg inh,IL-1B inflam inh
Cc1ccc(NC(=O)COc2ccc(/C=C3/SC(=Nc4ccccc4)N(Cc4cccnc4)C3=O)cc2)cc1,6.51µM,5.17µM,0,0,0,0
CCN1CCN(c2cc(C)c3cc(NC(=O)c4cncc(Br)c4)ccc3n2)CC1,?,?,0,0,0,-54
c1ccc(CSc2ncccn2)cc1,0,0,0,0,0,0
COCCn1c(-c2ccc(OCc3ccccc3)c(OC)c2)nc2c1c(=O)[nH]c(=O)n2CC(C)C,-,-,0,-,-,-
O=C(CN1CCC(c2nc3ccccc3s2)CC1)NC(=O)Nc1ccc2c(c1)OCCO2,-,-,0,-,-,-
CC(=O)c1c(N)[nH]c(-c2ccccc2)nc1=S,6.51µM,6.51µM,0,0.794µM,0.316µM,0
COc1ccc(NC(=O)CN(c2ccccc2OC)S(=O)(=O)c2cccs2)cc1Cl,14.6µM,?,0,-,-,0
CCc1cc2c(=O)c(-c3ccc(F)cc3)c(C)oc2cc1OCC(=O)O,0,0,0,0,0,0
CNS(=O)(=O)c1cccc(C(=O)OCC(=O)c2c(N)n(C)c(=O)n(C)c2=O)c1,?,0,0,0,0,0
COc1ccc(-c2c(-c3ccccc3OC)oc3ccccc23)cc1F,?,?,0,-,-,0
CCOC(=O)c1ccccc1Nc1cn(C(C)=O)c2ccccc12,4.6µM,3.7µM,0,0,0,0
COc1ccc(/C=C/C(=O)NC(=S)N2CCN(c3ccccn3)CC2)cc1OC,?,?,0,11µM,3.2µM,0
COCCN(C(=O)c1snc(C(N)=O)c1N)C(C(=O)NC1CCCCC1)c1ccc(N(C)C)cc1 (stereo unspecified),15µM,0,0,0,0,0
CC(NC(=O)C(C)(C)C)c1ccc2c(c1)CCCC2 (stereo unspecified),-,-,0,-,-,-
Cc1cccc(CSC2=NCCN2C(=O)c2ccc(S(=O)(=O)N(C)C)cc2)c1,23µM,?,0,0,0,0
CCCNC(=S)Nc1cccc(C(F)(F)F)c1,0,0,0,?,10µM,0
COCC(C)N=C1NN=C(c2cccs2)C(CC(=O)O)S1 (stereo unspecified),0,0,0,11µM,2µM,0
CN1CCC(CC(C(=O)N2CCCC2)(c2ccccc2)c2ccccc2)C1 (stereo unspecified),?,23µM,0,-,-,0
O=[N+]([O-])c1cc(/C=N/Nc2nc(N3CCCCC3)nc(N3CCCCC3)n2)ccc1O,?,0,0,0,0,0
O=C(C=CC(=O)OC1CCCCC1)OC1CCCCC1,?,0,0,-,-,-88
O=C(CSc1ccccc1)N/N=C/c1ccccc1O,2.59µM,4.11µM,0,1.58µM,0.631µM,0
CCCCOC(=O)c1ccc(NC(=O)c2cc(=O)c3cc(C)cc(C)c3o2)cc1,-,-,0,-,-,-
Cc1sc(N/N=C/c2cc([N+](=O)[O-])ccc2O)nc1-c1ccccc1,14.6µM,14.6µM,0,0.708µM,0.282µM,0
Cc1ccc(S(=O)(=O)N2CCN(C(=O)CCn3ccc4ccccc43)CC2)cc1,-,-,0,-,-,-
Cc1c(C)n(Cc2ccccc2)c2ncnc(Cl)c12,3.7µM,15µM,0,?,0,0
O=C(Nc1ccc(Nc2ccccc2)cc1)c1ccccc1F,?,?,0,0,0,-97
